PubChem BioAssay (Tox21)
Results filed as inconclusive are left out. A call without a number means that no potency is given here. Activity calls are given as the source filed them. Unless noted, the call rests on the fitted dose curve. Bridge positions count the residues as written; N and C are the ends. Square brackets hold non-standard residues; d marks the D form. Peptide text beside a SMILES is read from it. hArg = N=C(N)NCCCC[C@H](N)C(=O)O; Mpa = O=C(O)CCS

Columns and labels:
[1] = Nuclear factor erythroid 2-related factor 2/antioxidant responsive element (Nrf2/ARE) small molecule agonists: qHTS cell viability counter screen in human keratinocytes (AID 1919968; active means well fitted curve in the direction sought with a large enough effect in the repeat runs; an effect the other way counts as inactive or inconclusive; further: nearly all actives have a fitted effect of over 55% in size; further: potency means the concentration at half of the fitted maximal effect)
Outline: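 KeratinoSens cells (HaCaT keratinocytes stably carrying an ARE-luciferase reporter) were seeded at 1,500 cells/well and rested 5 h at 37 C/5% CO2. They were then exposed to compounds in DMSO for 23 h. Viability was read by CellTiter-Fluor fluorescence after 1 h.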

[2] = molecular target: Gonadotropin-releasing hormone receptor (Homo sapiens) (UniProt P30968); assay: Human gonadotropin-releasing hormone receptor (GnRHR) small molecule agonists, calcium flux assay in GnRHR-HEK293 cells (AID 1920063); further: nearly all actives have a fitted effect of over 35% in size
Chain of Gonadotropin-releasing hormone receptor (Homo sapiens) (P30968 whole entry, looked up): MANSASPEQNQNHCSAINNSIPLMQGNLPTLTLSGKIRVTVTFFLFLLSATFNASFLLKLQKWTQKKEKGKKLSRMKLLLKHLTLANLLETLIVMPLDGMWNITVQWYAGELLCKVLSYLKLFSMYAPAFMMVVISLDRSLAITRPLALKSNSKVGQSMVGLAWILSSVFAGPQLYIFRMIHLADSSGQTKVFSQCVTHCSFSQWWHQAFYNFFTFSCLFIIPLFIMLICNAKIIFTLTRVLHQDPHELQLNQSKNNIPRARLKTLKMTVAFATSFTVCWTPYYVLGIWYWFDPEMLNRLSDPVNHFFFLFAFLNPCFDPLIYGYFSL
Outline: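 HEK293 cells stably expressing human GnRHR were plated 18 h at 37 °C, loaded with calcium dye 1 h at 37 °C, then given compound in agonist mode; fluorescence (Ex/Em 480/540) read kinetically for 3 min at 1 s intervals.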

[3] = molecular target: KiSS-1 receptor (Homo sapiens) (UniProt Q969F8); assay: Human kisspeptin (KISS1R) small molecule agonists, calcium flux assay in KISS1R-HEK293 cells (AID 1920064; active means well fitted curve in the direction sought with a large enough effect in the repeat runs; an effect the other way counts as inactive or inconclusive)
Chain of KiSS-1 receptor (Homo sapiens) (Q969F8 whole entry, looked up): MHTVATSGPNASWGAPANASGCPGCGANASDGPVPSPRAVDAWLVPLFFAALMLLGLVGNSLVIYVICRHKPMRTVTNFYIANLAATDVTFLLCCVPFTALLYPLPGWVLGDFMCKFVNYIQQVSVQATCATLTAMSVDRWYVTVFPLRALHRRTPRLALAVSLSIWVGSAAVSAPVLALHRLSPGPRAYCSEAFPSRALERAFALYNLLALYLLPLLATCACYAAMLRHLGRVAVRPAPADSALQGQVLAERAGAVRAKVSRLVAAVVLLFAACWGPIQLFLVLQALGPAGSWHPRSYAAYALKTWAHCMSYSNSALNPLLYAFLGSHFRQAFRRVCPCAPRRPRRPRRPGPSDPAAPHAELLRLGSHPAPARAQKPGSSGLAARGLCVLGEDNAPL
Outline: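 HEK293 cells stably expressing human KISS1R were plated 18 h at 37 °C, loaded with calcium dye for 1 h at 37 °C, then given compound by pin tool. Fluorescence (Ex/Em 480/540) was read kinetically for 3 min.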

[4] = G protein-coupled receptor (GPCR) small molecule agonists, calcium flux assay: HEK293 wild type cell line counter screen (AID 1920065)
Outline: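 Cells were plated and cultured 18 h at 37 C/5% CO2, then loaded with calcium dye for 1 h at 37 C. Compounds in DMSO were pin-transferred in agonist mode, and fluorescence (Ex/Em 480/540) was read kinetically for 3 min at 1 s intervals.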

[5] = p53 small molecule agonists, cell-based qHTS assay with human liver microsomes (AID 1963577);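 further: p53 response element beta-lactamase reporter cells with liver microsomes plus NADPH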
Outline: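 In this qHTS, p53 response-element beta-lactamase cells receive test compound together with a microsome/NADPH activating system (0.5 mg/mL final each) and are incubated 16 h at 37 C before LiveBLAzer fluorescence detection.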

[6] = p53 small molecule agonists, cell-based qHTS assay with human liver microsomes: qHTS cell viability counter screen (AID 1963579); further: nearly all actives have a fitted effect of over 45% in size; further: potency means the concentration at half of the fitted maximal effect
Outline: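 Metabolically activated exposure: compounds, human liver microsomes and NADPH (0.5 mg/mL final apiece) were added to p53RE-bla cells seeded 5 h earlier, left 16 h at 37 C, and then assessed for viability by CellTiter-Glo luminescence.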

[7] = p53 small molecule agonists, cell-based qHTS assay with rat liver microsomes: qHTS cell viability counter screen (AID 1963580); further: nearly all actives have a fitted effect of over 45% in size; further: potency means the concentration at half of the fitted maximal effect
Outline: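 p53RE-bla HCT-116 cells (4,000/well) rested 5 h at 37 C, then given Tox21 compounds in DMSO with rat liver microsomes (0.5 mg/mL final) plus NADPH (0.5 mg/mL final) for 16 h at 37 C. Viability read by CellTiter-Glo luminescence after 30 min at room temperature.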

[8] = p53 small molecule agonists, cell-based qHTS assay: qHTS cell viability counter screen (AID 1963581); further: nearly all actives have a fitted effect of over 45% in size; further: potency means the concentration at half of the fitted maximal effect
Outline: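 p53RE-bla HCT-116 cells were exposed to compounds for 16 h at 37 C; after the beta-lactamase FRET read in the same wells, CellTiter-Glo was added and luminescence (intracellular ATP) read after 30 min at room temperature.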

[9] = p53 small molecule agonists, cell-based qHTS assay (AID 1963582; active means well fitted activation curve with a large enough effect in the signal ratio in the repeat runs, not every such curve was filed as active; the % refers to the signal ratio)
Outline: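 p53RE-bla beta-lactamase reporter cells rested 5 h at 37 C/5% CO2, then received compounds in DMSO by pin transfer and were incubated 16 h at 37 C. LiveBLAzer B/G FRET substrate was loaded for 2 h at room temperature before fluorescence reading.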

[10] = molecular target: 5-hydroxytryptamine receptor 2A (Homo sapiens) (UniProt P28223); assay: 5-hydroxytryptamine receptor 2A (HTR2A) small molecule agonists, cell-based qHTS assay (AID 1963587); further: nearly all actives have a fitted effect of over 30% in size
Chain of 5-hydroxytryptamine receptor 2A (Homo sapiens) (P28223 whole entry, looked up): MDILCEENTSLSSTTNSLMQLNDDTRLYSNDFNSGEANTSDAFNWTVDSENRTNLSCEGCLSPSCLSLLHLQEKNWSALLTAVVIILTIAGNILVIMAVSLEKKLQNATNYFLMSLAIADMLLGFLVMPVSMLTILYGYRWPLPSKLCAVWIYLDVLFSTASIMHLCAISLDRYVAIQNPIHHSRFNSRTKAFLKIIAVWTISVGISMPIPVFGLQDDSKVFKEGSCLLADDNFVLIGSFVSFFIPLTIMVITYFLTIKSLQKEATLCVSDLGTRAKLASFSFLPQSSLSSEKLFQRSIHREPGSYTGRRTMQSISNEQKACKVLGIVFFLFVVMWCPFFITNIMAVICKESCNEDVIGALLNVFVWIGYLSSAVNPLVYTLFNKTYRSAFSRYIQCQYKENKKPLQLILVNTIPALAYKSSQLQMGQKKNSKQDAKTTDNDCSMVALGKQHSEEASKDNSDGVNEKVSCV
Outline: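 HTR2A-CHO cells, plated 18 h at 37 C/5% CO2, dye-loaded 1 h at 37 C; compounds in DMSO added by pin tool (agonist mode). Intracellular calcium flux read as kinetic fluorescence on FDSS over 2 min at 1 s intervals.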

[11] = molecular target: Muscarinic acetylcholine receptor M1 (Homo sapiens) (UniProt P11229); assay: Cholinergic receptor muscarinic 1 (CHRM1) small molecule antagonists, cell-based qHTS assay (AID 1963588); further: nearly all actives have a fitted effect of over 40% in size; further: potency means the concentration at half of the fitted maximal effect
Chain of Muscarinic acetylcholine receptor M1 (Homo sapiens) (P11229 whole entry, looked up): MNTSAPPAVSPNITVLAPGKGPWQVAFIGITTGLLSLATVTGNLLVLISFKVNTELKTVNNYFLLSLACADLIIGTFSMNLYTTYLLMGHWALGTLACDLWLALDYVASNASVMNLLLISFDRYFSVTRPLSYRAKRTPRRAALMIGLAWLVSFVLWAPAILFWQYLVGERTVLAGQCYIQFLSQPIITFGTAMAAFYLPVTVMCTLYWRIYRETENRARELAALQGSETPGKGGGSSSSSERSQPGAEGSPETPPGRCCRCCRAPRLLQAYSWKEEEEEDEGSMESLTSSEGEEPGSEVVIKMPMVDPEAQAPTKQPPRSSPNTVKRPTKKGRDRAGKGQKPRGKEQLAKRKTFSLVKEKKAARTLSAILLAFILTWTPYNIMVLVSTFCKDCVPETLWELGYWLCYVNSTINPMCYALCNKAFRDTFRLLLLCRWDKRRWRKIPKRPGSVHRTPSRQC
Outline: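 CHRM1-CHO calcium-flux assay, antagonist mode. Cells were seeded 18 h, dye-loaded 1 h at 37 C and given compound for 5 min at RT, then acetylcholine was added at 50nM. FDSS fluorescence was read 3 min; 15 concentrations, three runs.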

[12] = molecular target: Muscarinic acetylcholine receptor M1 (Homo sapiens) (UniProt P11229); assay: Cholinergic receptor muscarinic 1 (CHRM1) small molecule agonists, cell-based qHTS assay (AID 1963589); further: nearly all actives have a fitted effect of over 35% in size
Outline: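 CHO cells stably expressing human CHRM1, seeded 18 h at 37 C/5% CO2, dye-loaded 1 h at 37 C, then given compound in agonist mode; intracellular calcium fluorescence read kinetically at 1 s intervals. Fifteen concentrations, three independent runs.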

[13] = cAMP Responsive Elements (CRE) small molecule agonists, cell-based qHTS assay (AID 1963590)
Outline: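 CRE-bla HEK 293T cells in DMEM with 10% dialyzed FBS, NEAA, pyruvate and 25 mM HEPES were plated 18 h at 37 C/5% CO2, then exposed to compounds in DMSO for 3 h before LiveBLAzer B/G FRET substrate addition.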

[14] = cAMP Responsive Elements (CRE) small molecule antagonists, cell-based qHTS assay (AID 1963591; active means well fitted inhibition curve with a large enough effect in the signal ratio in the repeat runs, not every such curve was filed as active; the % refers to the signal ratio)
Outline: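 CRE-bla HEK293T cells were plated 18 h at 37 °C/5% CO2, pinned with compound in DMSO, then stimulated with NKH477 at 0.25 uM final for 3 h. LiveBLAzer B/G FRET substrate was added and plates incubated 2 h at room temperature.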

[15] = molecular target: Beta-2 adrenergic receptor (Homo sapiens) (UniProt P07550); assay: Adrenergic beta2 receptor (ADRB2) small molecule agonists, cell-based qHTS assay (AID 1963593);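 further: CHO cells stably overexpressing human ADRB2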
Chain of Beta-2 adrenergic receptor (Homo sapiens) (P07550 whole entry, looked up): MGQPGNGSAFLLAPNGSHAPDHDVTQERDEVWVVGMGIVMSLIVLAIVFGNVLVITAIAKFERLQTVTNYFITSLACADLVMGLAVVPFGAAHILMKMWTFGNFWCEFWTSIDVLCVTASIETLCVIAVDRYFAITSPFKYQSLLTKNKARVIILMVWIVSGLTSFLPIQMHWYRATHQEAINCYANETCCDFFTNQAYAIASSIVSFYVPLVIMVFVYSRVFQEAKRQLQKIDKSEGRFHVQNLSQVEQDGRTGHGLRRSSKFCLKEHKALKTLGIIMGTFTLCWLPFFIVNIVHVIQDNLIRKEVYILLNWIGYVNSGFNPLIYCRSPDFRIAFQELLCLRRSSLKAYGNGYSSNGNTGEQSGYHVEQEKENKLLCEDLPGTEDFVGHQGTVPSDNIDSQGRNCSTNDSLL
Outline: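 CHO cells stably over-expressing ADRB2 were plated overnight at 37C, then dosed with compounds plus a stimulation mix containing 100uM IBMX and 25uM Ro-20-1724 for 0.5hr at room temperature. cAMP was measured by HTRF competition, 1hr.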

[16] = molecular target: D(2) dopamine receptor (Homo sapiens) (UniProt P14416); assay: Dopamine D2 receptor (DRD2) small molecule agonists, cell-based qHTS assay (AID 1963594); further: nearly all actives have a fitted effect of over 35% in size; further: potency means the concentration at half of the fitted maximal effect
Chain of D(2) dopamine receptor (Homo sapiens) (P14416 whole entry, looked up): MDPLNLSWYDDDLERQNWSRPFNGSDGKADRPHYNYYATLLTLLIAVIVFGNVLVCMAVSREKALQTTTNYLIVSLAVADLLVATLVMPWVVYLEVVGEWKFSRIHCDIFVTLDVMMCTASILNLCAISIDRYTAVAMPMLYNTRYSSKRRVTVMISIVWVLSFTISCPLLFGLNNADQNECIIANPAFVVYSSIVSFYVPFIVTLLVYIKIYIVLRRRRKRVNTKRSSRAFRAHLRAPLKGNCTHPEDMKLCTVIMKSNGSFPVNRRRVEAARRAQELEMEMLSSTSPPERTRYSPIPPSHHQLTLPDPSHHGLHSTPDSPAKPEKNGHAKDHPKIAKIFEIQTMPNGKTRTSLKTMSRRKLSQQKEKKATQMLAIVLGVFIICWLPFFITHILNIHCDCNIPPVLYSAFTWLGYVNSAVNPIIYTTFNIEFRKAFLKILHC
Outline: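 HEK293 cells stably expressing DRD2 were cultured 24 h at 37 C, then given Ro20-1724 (0.1 mM final) and compounds for 10 min at room temperature. NKH477 (200nM) was then added for 30 min. cAMP was read by HTRF.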

[17] = molecular target: D(2) dopamine receptor (Homo sapiens) (UniProt P14416); assay: Dopamine D2 receptor (DRD2) small molecule antagonists, cell-based qHTS assay (AID 1963595; active means well fitted inhibition curve with a large enough effect in the signal ratio in the repeat runs, with a control signal flat; the % refers to the signal ratio)
Outline: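 In this cell-based antagonist screen, compounds act for 10 min at room temperature before a 30 min challenge with 12 nM quinpirole and 200 nM NKH477. cAMP is quantified by HTRF competition in DRD2-HEK293 cells containing 0.1 mM Ro20-1724.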

[18] = p53 small molecule agonists, cell-based qHTS assay with rat liver microsomes (AID 1963578)
Outline: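 Agonist mode in p53RE-bla reporter cells, with compounds co-incubated 16 h at 37 C alongside 0.5 mg/mL rat liver microsomes and 0.5 mg/mL NADPH (final), followed by a 2 h LiveBLAzer detection step.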

[19] = molecular target: 5-hydroxytryptamine receptor 2A (Homo sapiens) (UniProt P28223); assay: 5-hydroxytryptamine receptor 2A (HTR2A) small molecule antagonists, cell-based qHTS assay (AID 1963586); further: nearly all actives have a fitted effect of over 45% in size; further: potency means the concentration at half of the fitted maximal effect
Outline: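 Antagonist-mode intracellular calcium assay: DOI (4 nM) added after 5 min compound pre-incubation at room temperature to dye-loaded HTR2A-CHO cells. Fluorescence followed for 3 min, sampled every second.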

[20] = molecular target: Beta-2 adrenergic receptor (Homo sapiens) (UniProt P07550); assay: Adrenergic beta2 receptor (ADRB2) small molecule antagonists, cell-based qHTS assay (AID 1963592); further: series mostly up to about 92 µM; nearly all actives have a fitted effect of over 50% in size
Outline: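 Cells (CHO, stable ADRB2 overexpression) incubated 18-20hr at 37C; compounds added from DMSO; agonist mix (1nM isoproterenol, 100uM IBMX, 25uM Ro-20-1724) added; 0.5hr RT; d2-cAMP and anti-cAMP-cryptate added; 1hr RT; 665/615 nm read.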

Compound | Potency [1] | Potency [2] | Potency [3] | Potency [4] | Potency [5] | Potency [6] | Potency [7] | Potency [8] | Potency [9] | Potency [10] | Potency [11] | Potency [12] | Potency [13] | Potency [14] | Potency [15] | Potency [16] | Potency [17] | Potency [18] | Potency [19] | Potency [20]
[O-][N+](=Nc1ccccc1)c1ccccc1 | inactive | inactive | inactive | inactive | inactive | inactive | inactive | inactive | inactive | inactive | inactive | inactive | inactive | inactive | inactive | inactive | inactive | – | – | –
c1ccc2occc2c1 | inactive | inactive | inactive | inactive | inactive | – | – | – | – | – | inactive | – | inactive | inactive | – | – | inactive | inactive | 0.375 µM (active) | –
NC(=O)[C@@H]1CSSCCC(=O)N[C@@H](CCCCN=C(N)N)C(=O)NCC(=O)N[C@@H](CC(=O)O)C(=O)N[C@@H](Cc2c[nH]c3ccccc23)C(=O)N2CCC[C@H]2C(=O)N1 ([Mpa][hArg]GDWPC-NH2; disulfide 1-7) | inactive | inactive | inactive | inactive | inactive | inactive | inactive | inactive | inactive | – | – | – | inactive | inactive | inactive | inactive | – | – | – | inactive
NO | inactive | inactive | inactive | inactive | – | inactive | inactive | inactive | inactive | – | inactive | inactive | inactive | inactive | inactive | inactive | inactive | inactive | inactive | inactive
CCOC(=O)/C=C(C)/C=C/C=C(C)/C=C/c1c(C)cc(OC)c(C)c1C | inactive | inactive | inactive | inactive | inactive | inactive | inactive | inactive | – | inactive | inactive | inactive | – | – | inactive | inactive | inactive | – | inactive | inactive
CCC(C)Nc1ccc(NC(C)CC)cc1 (stereo not given) | 3.93 µM (active) | inactive | inactive | inactive | – | 2.08 µM (active) | 4.66 µM (active) | 10.4 µM (active) | inactive | – | 9.6 µM (active) | inactive | – | – | – | – | – | inactive | inactive | –
O=C(O)Cc1ccc(Cl)cc1Cl | inactive | inactive | inactive | inactive | inactive | – | inactive | inactive | inactive | inactive | – | inactive | inactive | inactive | inactive | inactive | inactive | – | inactive | inactive
CCCCCCCCCC(C)C=O (stereo not given) | inactive | inactive | inactive | inactive | inactive | – | inactive | inactive | – | inactive | inactive | inactive | – | inactive | – | inactive | inactive | inactive | inactive | inactive
CCc1cccc(N(C)C(N)=Nc2cccc3ccccc23)c1 | inactive | inactive | inactive | inactive | inactive | – | inactive | inactive | inactive | inactive | – | inactive | inactive | inactive | inactive | inactive | inactive | inactive | – | inactive
CO[C@@H]1[C@@H](OC)[C@H](C)[C@@](O)(CC(=O)O)O[C@H]1[C@H](C)[C@H]1O[C@@]2(CC[C@@](C)([C@H]3CC[C@@](C)([C@@H]4O[C@@H]([C@H]5O[C@](C)(O)[C@H](C)C[C@@H]5C)C[C@@H]4OC4C[C@H](OC)[C@@H](OC)[C@H](C)O4)O3)O2)C[C@H](O)[C@H]1C (stereo not given in full) | 0.237 µM (active) | inactive | inactive | inactive | inactive | – | inactive | – | – | – | – | – | inactive | – | inactive | inactive | inactive | inactive | – | inactive
COC(=O)/C=C(\C)CCC=C(C)C | inactive | inactive | inactive | inactive | inactive | inactive | inactive | inactive | inactive | inactive | inactive | inactive | inactive | inactive | – | inactive | inactive | – | inactive | inactive
CC(CC=O)c1ccccc1 (stereo not given) | inactive | inactive | inactive | inactive | inactive | – | inactive | – | – | inactive | inactive | inactive | inactive | inactive | inactive | inactive | inactive | inactive | inactive | inactive
O=C(O)c1ccc(-n2nc(-c3ccccc3O)nc2-c2ccccc2O)cc1 | inactive | inactive | inactive | inactive | – | inactive | inactive | inactive | inactive | inactive | – | inactive | – | – | – | 11.2 µM (active) | inactive | inactive | inactive | inactive
CC[C@]12CCCN3CCc4c(n(c5ccccc45)C(=O)C1)[C@@H]32 | inactive | inactive | inactive | inactive | inactive | – | inactive | – | – | – | inactive | inactive | inactive | inactive | inactive | inactive | – | inactive | inactive | inactive
CC(C)OC(=O)OCOP(=O)(CO[C@H](C)Cn1cnc2c(N)ncnc21)OCOC(=O)OC(C)C | inactive | inactive | inactive | inactive | – | inactive | inactive | inactive | inactive | inactive | inactive | – | inactive | inactive | – | – | inactive | inactive | inactive | inactive
O=C1c2ccccc2C(=O)N1CCc1noc(-c2ccc(CN3CCCCCC3)s2)n1 | inactive | inactive | inactive | inactive | inactive | inactive | inactive | inactive | – | – | – | inactive | – | – | – | inactive | – | – | inactive | inactive
OCCN1CCN(CCO)CC1 | inactive | inactive | inactive | inactive | inactive | – | inactive | inactive | – | inactive | inactive | inactive | inactive | inactive | – | inactive | inactive | inactive | inactive | inactive
